# AHR act: AHR activators, primary screen, cell-based, luminescence, luciferase reporter, human | activation, % at 5 µM | hit rate 2.5% among 320,000 | AHR-responsive luciferase reporter cells | AID 2796, 2010; in the data active = activation above about 47%;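 note: 0% = vehicle wells and 100% = reference agonist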
# FXN GAA850 act: FXN promoter activators, primary screen, cell-based, luciferase luminescence, HEK293 lucGAA850. hit rate 0.56% among 360,000. activation, % at 6 µM. HEK293 lucGAA850 FXN promoter luciferase reporter, 24 h; percent of 10 µM SAHA response;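 active = activation above the average of all compounds screened plus 3 SD, cutoff fixed separately per campaign, cut at about 7.5% in these data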;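 note: 0% = DMSO wells and 100% = 10 µM SAHA wells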
# esBAF inh: Bmi1 luciferase reporter increase in mESCs, primary screen, esBAF inhibitor project, mouse ES cells, Bmi1 luciferase knock-in, single point; AID 602393, 2012; hit rate 2% among 350,000; 24 h; 100% = twice the neutral-well signal; reporter increase, % at 12.5 µM; in the data active = activation above about 40%; inconclusive = no clear call, values can overlap the other calls;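 note: 0% = median of the plate's neutral control wells and 100% = double that signal; a rise in the Bmi1 reporter signal indicates esBAF inhibition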
# MITF TRPM1 HTS: activators of MITF-driven TRPM1 promoter reporter, primary screen, cell-based, SK-MEL-5, luciferase, single point. hit rate 0.75% among 300,000. activation, % at 12.5 µM. AID 588334, 2011. SK-MEL-5 TRPM1-promoter luciferase, 24 h; % of positive control, neutral wells = 0;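 active = mean activation of at least 80% with every replicate also reaching 80%; inconclusive = mean reaches 80% but some replicate falls short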;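 note: 0% = neutral control wells and 100% = parthenolide positive control wells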
# Wnt act: Wnt/beta-catenin pathway activators, primary screen, cell-based, plate reader, single point | Wnt/beta-catenin reporter cell assay, activator | activation, % at 9.35 µM | hit rate 1.2% among 300,000 | AID 743398, 2014; in the data active = activation above about 30%, passing the limit was not always enough; inconclusive = no clear call, values can overlap the other calls;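 note: 0% = neutral control wells and 100% = positive control wells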
# An asterisk follows results filed as active; u = inconclusive; x = no result shown. Sampled rows, rich in hits. Any-hit rate of the full collection: about 4.2%.
SMILES,AHR act,FXN GAA850 act,esBAF inh,MITF TRPM1 HTS,Wnt act
Cc1ccc(C(=O)Nc2ccc(N3CCCC3)cc2)cc1,-4,4,44*,36,12
CCOC(=O)N(C)C[C@@H]1OCc2cn(nn2)CCCC(=O)N([C@@H](C)CO)C[C@@H]1C,x,x,4,x,x
O=C(Nc1ccc2c(c1)OCO2)c1ccc([N+](=O)[O-])cc1[N+](=O)[O-],72*,1,u,-3,4
C[C@@H]1CN([C@H](C)CO)C(=O)c2cccc(NS(=O)(=O)c3ccc(Cl)cc3)c2O[C@H]1CN(C)C(=O)Nc1cccc2ccccc12,x,x,11,x,x
O=C(Nc1nnc(SCc2ccccc2F)s1)C1=COCCO1,3,4,21,44,2
CN1C[C@H]2[C@@H](c3ccccc31)[C@H](CO)N2C(=O)C1CCCCC1,x,x,5,x,x
CCOC(=O)c1[nH]c2ccccc2c1NC(=S)Nc1ccccc1,49*,3,36,-2,13
COc1cc(/C=C/c2nnc3c4ccccc4ncn23)cc(OC)c1OC,45,-1,x,-2,1
OC[C@@H]1CC[C@@H](Cc2ccc(-c3ccccc3)cc2)O1,x,4,68*,6,29
CCCCOc1ccc(C2(C)NC(=O)NC2=O)cc1 (stereo not given),0,0,5,6,-2
O=C(NC1CCCCCCC1)c1ccccc1O,8,4,92*,77,18
CCCNC(=O)NC[C@H]1[C@H](c2ccc(C3=CCCC3)cc2)[C@H](CO)N1C(=O)CC,x,x,1,x,x
Nc1cccnc1Sc1ccc([N+](=O)[O-])cn1,x,2,x,-4,-9
C[C@@H]1CN([C@@H](C)CO)C(=O)Cc2cc(NC(=O)Nc3ccc4c(c3)OCO4)ccc2O[C@H]1CN(C)Cc1ccncc1,x,x,-3,x,x
NC(=O)CCCn1c(C(=O)c2cc(Cl)c(N)c(Cl)c2)c2ccc([N+](=O)[O-])cc2[n+]1[O-],77*,2,-35,-55,3
COc1ccc(/C(C)=N/NC(=S)NCc2ccco2)cc1,63*,2,x,-4,-1
c1ccc2oc(SCc3cn4ccsc4n3)nc2c1,6,4,31,50,66*
C[C@@H]1CCCCO[C@H](CN(C)Cc2ccncc2)[C@@H](C)CN([C@@H](C)CO)C(=O)c2cc(NC(=O)Nc3cccc4ccccc34)ccc2O1,x,x,-6,x,x
O=C1[C@H]2[C@@H](c3ccc(F)cc3)N3C(=O)N(c4ccc(Br)cc4)C(=O)[C@@]3(Cc3ccc(Cl)cc3)[C@H]2C(=O)N1C1CCCCC1,3,9.5*,-8,-15,-11
N/C(=N\OC(=O)COc1ccc(Br)cc1Cl)c1cccnc1,16,4,x,111*,6
C[C@@H]1CN([C@H](C)CO)C(=O)c2cc(C#Cc3cccc(F)c3)cnc2O[C@H]1CN(C)C(=O)c1ccccc1F,x,x,-6,x,x
c1cc2c(cc1CNc1ccc(N3CCOCC3)cc1)OCO2,6,2,69*,75,8
COc1ccc(/C=C/C(=O)c2ccccc2)c(OC)c1,3,3,x,54,61*
Cc1ccc(NCC(=O)N/N=C/c2ccc(OC(=O)c3ccco3)cc2)cc1,59*,5,2,-4,2
COc1ccc(CC(=O)Nc2cccc3c2CCCC3)cc1,-2,3,-3,x,-1
SMILES,AHR act,FXN GAA850 act,esBAF inh,MITF TRPM1 HTS,Wnt act
Nc1nc(Nc2ccccc2F)sc1C(=O)c1ccccc1,10,-2,x,100*,35*
CN1C(=O)NC(c2ccccc2)C2=C1CN(c1ccc3ccccc3c1)C2=O (stereo not given),68*,-2,x,-5,x
COc1ccc2c(c1)C(=NO)c1cc(OC)ccc1-2,1,1,29,11,0
CCS(=O)(=O)N[C@@H]1C=C[C@H](CC(=O)NCc2ccc(Cl)cc2)O[C@H]1CO,x,x,-1,x,x
COc1ccc(Cl)cc1Nc1nc(-c2sc(NC(=O)c3ccccc3)nc2C)cs1,95*,x,x,x,x
C=CCn1cccc(C(=O)Nc2ccc(SC)cc2)c1=O,65*,4,55*,76,25
C[C@H](CO)N1C[C@H](C)[C@@H](CN(C)C(=O)Nc2ccc3c(c2)OCO3)OCCCC[C@H](C)Oc2ccc(NS(=O)(=O)c3cccs3)cc2C1=O,x,x,11,x,x
COc1cc(/C=C/c2ccc3cccc(O)c3n2)cc(OC)c1OC,-3,-5,14,-78,65*
O=C(/C=C/c1ccccc1)NC(=S)Nc1ccc(CN2CCOCC2)cc1,3,0,x,1,-3
CNC(=S)N/N=C/c1ccccc1Cl,60*,-1,x,7,2
O=C(N/N=C/c1cccs1)c1c[nH]c2ccccc12,154*,1,u,62,31*
COc1ccc(OC)c(/C=N/NC(=O)CCCC(=O)Nc2cccc(Br)c2)c1,70*,0,5,7,-2
C[C@H]1CN([C@@H](C)CO)C(=O)c2cccc(N(C)C)c2O[C@H]1CN(C)S(=O)(=O)c1ccc(F)cc1,x,x,-2,x,x
COC(=O)C[C@@H]1CC[C@@H]2[C@@H](COc3ccc(NC(=O)NCc4ccccc4)cc3C(=O)N2C)O1,x,x,3,x,x
CC(C)NC(=O)N(C)C[C@@H]1OCc2ccccc2-c2ccccc2C(=O)N([C@H](C)CO)C[C@H]1C,x,x,-2,x,x
Cc1cccc(-n2c(=S)[nH]c3c(oc4ccccc43)c2=O)c1,62*,4,2,-14,-1
O=C(Nc1cccc(C(F)(F)F)c1)c1cccnc1N1CCOCC1,2,-1,7,-13,-1
COC(=O)N/N=C/c1cn(Cc2c(Cl)cccc2Cl)c2ccccc12,64*,-1,8,7,-8
CCC(=O)Nc1ccc(NC(=S)NC(=O)c2cc3ccccc3o2)cc1,3,4,x,15,x
C[C@@H]1CCCCO[C@H](CN(C)S(=O)(=O)c2ccc(F)cc2)[C@H](C)CN([C@@H](C)CO)C(=O)c2cc(NS(=O)(=O)c3ccc(F)cc3)ccc2O1,x,x,9,x,x
Cc1cc(=O)oc2cc(NC(=O)c3ccccc3OC(F)F)ccc12,37,6,53*,58,17
COc1ccc(OC)c(Cc2nnc(CCC(=O)N3CCCCC3c3nccs3)o2)c1 (stereo not given),28,3,48*,57,40*
Cc1c(CC(C)C)nc(N)c(C#N)c1-c1ccccc1,1,2,87*,-3,x
COc1cc2c(cc1NC(=O)c1ccco1)CCCC2,9,6,76*,40,12
COc1ccc(Nc2ncnc3sccc23)cc1,10,6,23,73,9
O=[N+]([O-])c1cccnc1NCCc1ccccc1,43,4,73*,38,3
COc1ccccc1NC(=O)c1ccc2c(c1)N(CC#N)C(=O)C(C)(C)O2,62*,1,5,1,0
CCC(=O)C1CCCN(C(=O)CCc2nnc(C3(c4ccc(Cl)cc4)CCC3)o2)C1 (stereo not given),14,1,50*,44,18
Cc1cc(C)nc(N/N=C/c2ccccc2)n1,4,1,x,45,16

# Assay outcomes as filed in PubChem BioAssay.
